# Source: PubChem
# Most compounds without a hit are left out; they make up all but 11% or so of the library.
# BAZ2B inh = blocks human BAZ2B; AlphaScreen BAZ2B-H3K14Ac peptide displacement; Q9UIF8; Potency, µM (series often up to 114 µM), most hits filed as inhibitors; AID 504333; 360,000 compounds, 4.4% hits; also: nearly all actives have a fitted effect of over 60% in size
#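 AlphaScreen luminescence quantifies BAZ2B engagement of H3K14Ac peptide; the protein and biotinylated peptide are both at 50 nM final, buffer PBS pH 7.4 with 0.01% Tween-20, all steps at room temperature.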
# HP1b binding inh = inhibitors of HP1-beta chromodomain binding to methylated histone tails; AID 540317; AlphaScreen HP1-beta / biotin-H3K9me3 peptide binding; Potency, µM (doses to about 114 µM), hits mostly inhibitors; P83916; 390,000 compounds, 0.56% hits; also: nearly all actives have a fitted effect of over 70% in size
# Target sequence (P83916 whole entry, looked up): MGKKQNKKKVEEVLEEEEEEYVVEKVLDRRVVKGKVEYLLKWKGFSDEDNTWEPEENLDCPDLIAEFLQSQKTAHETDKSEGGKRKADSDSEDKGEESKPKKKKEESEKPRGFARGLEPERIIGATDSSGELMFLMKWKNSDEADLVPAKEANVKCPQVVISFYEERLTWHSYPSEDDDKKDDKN
#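 HP1-beta protein (50 nM final) preincubated 30 min at room temperature with biotinylated H3(1-18)K9me3 peptide (50 nM) in PBS pH 7.4, 0.01% Tween-20, then compound added for 30 min. AlphaScreen streptavidin donor/nickel chelate acceptor beads (10 ug/mL final), 30 min dark, luminescence read.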
# L3MBTL1 inh = inhibitors of human L3MBTL1. AlphaScreen L3MBTL1–H3K9me1 peptide binding. Potency, µM (highest dose often 57.1 µM), hits mostly inhibitors. 230,000 compounds, 0.66% hits. AID 485360; also: nearly all actives have a fitted effect of over 60% in size
#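 Read-out is AlphaScreen signal from streptavidin donor and nickel chelate acceptor beads (10 ug/mL final each) bridging L3MBTL1 (50 nM) and biotinylated K9-monomethylated H3(1-15) peptide (75 nM), after 30 min compound exposure at room temperature.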
# PI5P4Ka inh = inhibitors of human PI5P4K alpha. P48426. PI5P4Kalpha enzyme, ADP-Glo luminescence, 60 min; hits give low values. max response, %. 330,000 compounds, 1.2% hits. AID 652105; active = max response of -50% or lower; inconclusive = between -30% and -50%; inactive = -30% or higher; also: value at the top dose of about 77 µM
# Target sequence (P48426 whole entry, looked up): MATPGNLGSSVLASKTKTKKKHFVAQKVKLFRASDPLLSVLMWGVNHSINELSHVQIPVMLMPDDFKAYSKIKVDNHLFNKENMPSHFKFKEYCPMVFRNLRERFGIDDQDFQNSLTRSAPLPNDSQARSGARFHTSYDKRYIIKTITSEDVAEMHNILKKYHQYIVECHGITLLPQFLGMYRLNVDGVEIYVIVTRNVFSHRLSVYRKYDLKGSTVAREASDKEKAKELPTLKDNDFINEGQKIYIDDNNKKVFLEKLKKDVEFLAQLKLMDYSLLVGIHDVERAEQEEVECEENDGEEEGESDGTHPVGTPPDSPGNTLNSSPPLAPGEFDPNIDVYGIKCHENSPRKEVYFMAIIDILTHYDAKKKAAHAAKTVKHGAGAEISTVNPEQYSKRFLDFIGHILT
#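 PI5P4Kalpha ADP-Glo assay; 5 microM ATP final; 60 min RT reaction; HEPES pH 7.4/EGTA/CHAPS, 5% DMSO; controls lacking substrate or enzyme; luminescent end-point.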
# G9a inh = blocks human histone lysine methyltransferase G9a; G9a H3K9 monomethylation, AlphaScreen, 2 h; 350,000 compounds, 8.8% hits; Q96KQ7; Potency, µM (top dose mostly 102 µM), hits mostly inhibitors; also: nearly all actives have a fitted effect of over 75% in size
#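 Compounds were preincubated with 20 nM G9a for 15 min, after which biotinylated H3K9 peptide (500 nM) and SAM (20 uM) started a 2 h room-temperature reaction. Monomethylated product was quantified by antibody-based AlphaScreen chemiluminescence.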
# JMJD2A Tudor inh = inhibitors of human JMJD2A Tudor domain. Potency, µM (top dose mostly 114 µM), most hits filed as inhibitors. AlphaScreen JMJD2A-Tudor / H3K4me3 peptide binding. O75164. AID 504339. 390,000 compounds, 4.4% hits; also: nearly all actives have a fitted effect of over 50% in size
# A number is an active result; 0 = inactive; ? = inconclusive; - = no result shown; [ ] = remark or other dose. Unless noted, calls follow the shape of the dose curve; as a rule, active = well fitted inhibition curve with a large enough effect; inconclusive = small, poorly fitted or top-dose-only effect; inactive = no such curve, though single readings can be large or run the other way.
SMILES,BAZ2B inh,HP1b binding inh,L3MBTL1 inh,PI5P4Ka inh,G9a inh,JMJD2A Tudor inh
COc1ccccc1CNC(=O)c1nnn(CC(=O)Nc2c(C)cccc2C)c1N,0,0,-,-,0,0
CCC1=NN(C(=O)c2ccccc2O)C(O)(c2ccccc2)C1 (stereo unspecified),50µM,0,?,0,0,7.1µM
Cc1nn(-c2cc(N3CCCCC3)ccc2N)c(=O)c2ccccc12,0,0,0,-,3.2µM,0
COc1ccc(C(c2nnnn2C2CCCC2)N2CCc3ccccc3C2)cc1OC (stereo unspecified),?,0,0,0,0,0
CCOc1ccc(-c2nc(S(=O)(=O)c3ccccc3)c(NC)o2)cc1,0,0,-,0,0,0
C=CCOc1ccc(C2/C(=C(/O)c3ccc4c(c3)CC(C)O4)C(=O)C(=O)N2CCCN2CCOCC2)cc1 (stereo unspecified),0,0,-,0,45µM,?
COc1ccc(-c2csc(NC(=O)CCn3cnc4ccccc4c3=O)n2)cc1OC,0,0,0,-,0[0.501 µM],0
COc1ccc(-c2noc(-c3ccc4c(c3)OCO4)n2)cc1,0,0,0,0,0,0
CC(=O)N1CCc2cc(CNC(=O)Nc3ccc(Br)c(C)c3)ccc21,0,0,-,-,0,0
OC(COCc1ccc2c(c1)OCO2)CN1CCC(Cc2ccccc2)CC1 (stereo unspecified),0,0,0,0,0[12.7 µM],0
O=c1[nH]c(NC2CCCCC2)nnc1Cc1ccccc1,0,0,0,0,?,50µM
COC(=O)C1=C(C)Nc2ccc(C)cc2S1,39.8µM,?,-,0,39.8µM,79.4µM
CCOc1ccccc1NS(=O)(=O)c1cc2[nH]c(=O)c(=O)[nH]c2cc1C,0,0,-,-,0,0
Cc1ccc(CCNS(=O)(=O)c2c(C)nc3sc(C)c(C)n3c2=O)cc1,0,0,-,-,0,0
CCCn1c2ccc(F)cc2c2nnc(NN)nc21,0,0,0,0,50µM,0
CCc1ccc(NCc2cc3ccc(OC)cc3n(CC(=O)Nc3ccccc3OC)c2=O)cc1,?,0,-,-,?,?
CCc1n(CC(O)COCc2ccccc2)c2ccccc2[n+]1C (stereo unspecified),?,0,-,0,44.7µM,?
NC(=O)[C@@H]1CCNc2c(I)cc([N+](=O)[O-])cc2C(=O)N[C@@H](CCC(=O)O)C(=O)N[C@@H](CO)C(=O)N1,0,0,0,0,10µM,0
S=c1[nH]nc(-c2ccc(Cl)cc2)n1/N=C/c1cccs1,0,0,0,0,-,0
Oc1c(Br)cc(Cl)cc1C=Nc1ccc(N2CCOCC2)cc1,0,0,0,0,?,0
Cc1cc(C)n(CC(O)CN2c3ccccc3Sc3ccccc32)n1 (stereo unspecified),50µM,0,0,0,?,32µM
CCOC(=O)c1noc2ncn(CC(=O)Nc3ccc(C)c(F)c3)c(=O)c12,0,0,-,-,0,0
CN1C(=O)c2ccc(NC(=O)c3c(C(=O)O)cccc3[N+](=O)[O-])cc2C1=O,0,0,-,0,39.8µM,0
COc1ccccc1OCC(=O)N/N=C/c1cccc2cccnc12,35.5µM,0,-,0,-,56.2µM
O=C1ON=C(c2ccccc2)/C1=C/c1ccc(O)c(O)c1,28µM,8.9µM,-,-59,25µM,14µM
SMILES,BAZ2B inh,HP1b binding inh,L3MBTL1 inh,PI5P4Ka inh,G9a inh,JMJD2A Tudor inh
Cc1ccc2c(CN3CCC(C)CC3)cc(=O)oc2c1,0,0,-,-,45µM,0
CCCCOc1ccc(C(=O)N/C(=C/C=C/c2ccccc2)C(=O)NC)cc1,0,0,0,0,0,0
O=C(NCc1ccccc1Br)c1ccc2nc(N3CCCCC3)sc2c1,0,0,-,-,0,0
CC(C)c1nnc(NC(=O)c2nc(S(=O)(=O)Cc3ccccc3F)ncc2Cl)s1,?,0,-,0,20µM,0
CN(C)c1ccc(-c2nc(-c3cccs3)c(-c3cccs3)[nH]2)cc1,?,0,-,-,8.9µM,?
CCCCN(C)C(=O)C1CCN(Cc2cccc(OCc3ccccc3)c2)CC1,?,0,0,0,12.6µM,39.8µM
Cc1ccc(SCCC(=O)NC(C)C)cc1,0,0,0,-,0,0
Cc1cc(C)nc(Nc2n[nH]c(COc3ccc4ccccc4c3)n2)n1,0,0,0,-,-,0
Cc1cc(C)c2ccc(NN)nc2c1O,0,0,-,0,32µM,0
Cc1ccc(N2CCN(C(=S)c3ccc(N(C)C)cc3)CC2)cc1,12.6µM,?,?,-,5.01µM,31.6µM
O=C(CSC1=NCCS1)c1ccc(Cl)cc1,-,0,0,0,0,0
O=C(O)c1ccccc1-c1ccc(/C=c2\sc3nc4cc(Br)cnc4n3c2=O)o1,40µM,6.3µM,13µM,-,?,3.2µM
Cn1c(=O)c2c(-c3ccccc3F)c3c(nc2n(C)c1=O)-c1ccccc1C3O (stereo unspecified),0,0,0,0,10µM,0
CC(C)(C)c1ccc(C(=O)NNc2ccc(F)cc2F)cc1,0,0,0,0,22µM,89µM
CC(=O)N1CCCc2cc(S(=O)(=O)N3CCCC(C(=O)NC(C)C)C3)ccc21 (stereo unspecified),0,0,-,-,0,0
N#CC1=C(N)S[C@@H](C(=O)c2ccc(F)cc2)[C@@H]1c1cccs1,?,0,0,-,10µM,?
CCOC(=O)c1ccc(N2C(=O)CC(Sc3nc(C)cc(C)n3)C2=O)cc1 (stereo unspecified),0,0,0,0,0,0
NNc1ncnc2c1cnn2-c1ccccc1,28.2µM,0,-,0,0[12.7 µM],50.1µM
CCOC(=O)c1c(C)[nH]c(C(=O)OCC(=O)N(CC)c2c(N)n(Cc3ccccc3)c(=O)[nH]c2=O)c1C,-,0,-,0,-,0
COc1ccc(N2CC(C(=O)Nc3nnc(SCC(=O)NC(C)(C)C)s3)CC2=O)cc1 (stereo unspecified),0,0,0,0,?,0
COc1ccccc1/C=C/C=N/n1c(-c2ccco2)n[nH]c1=S,?,0,0,0,1.3µM,28µM
CN(C)c1ccc(CNC(=O)c2ccc(Cn3c(SCc4ccccc4)nc4cccnc43)cc2)cc1,?,0,-,-,10µM,?
O=C1C2C3C=CC(C4CC34)C2C(=O)N1/N=C/c1ccc(-c2ccc(Cl)cc2[N+](=O)[O-])o1 (stereo unspecified),?,?,-,0,35µM,?
COc1ccc2c(C)c(CCC(=O)NCCc3ccc(Cl)cc3)c(=O)oc2c1,0,0,-,-,0,0
CCOC(=O)c1ccc(N2C(=O)C=CC2=O)cc1,?,20µM,-,?,?,22µM
O=C[C@@H]1CCCN1C(=O)[C@@H]1CCCN1C(=O)OCc1ccccc1,-,-,-,-,8.9µM,-
